The nature of test [1]: yeast TOR pathway RPL19A-GFP modulators, primary screen, cell-based, S. cerevisiae, multiplex flow cytometry (AID 1862).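 Also: lower values mimic rapamycin by blocking the RPL19A rise seen in DMSO cells.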 The settings on record: S. cerevisiae RPL19A-GFP strain, flow cytometry fluorescence, 3 h; at 10 µM; stronger effect = lower value. For orientation: A flow cytometer gives signals particle by particle.
Test [2] in a line: modulators of MEP2-GFP levels in yeast, primary screen, S. cerevisiae, multiplex flow cytometry (AID 1867;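 active = GFP response, as percent of the DMSO control, above the screen-wide mean plus 3 SD, about 139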;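 also: median GFP channel fluorescence of barcode-gated MEP2-GFP cells measured by flow cytometry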). The settings on record: S. cerevisiae MEP2-GFP strain, 3 h, at 10 µM, stronger effect = higher value, 100% means same as DMSO wells.
A short description of test [3]: modulators of CIT2-GFP expression in yeast, primary screen, S. cerevisiae, GFP fusion, multiplex flow cytometry (AID 1870;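 active = percent response above a set limit, the screen-wide mean plus 3 SD, cut at about 130% in these data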;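 also: barcoded CIT2-GFP strain pooled with four other GFP strains with rapamycin as positive control; median GFP fluorescence per well over plate mean of DMSO wells so 100% = DMSO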). The settings on record: 3 h, at 10 µM, stronger effect = higher value.
Test [4] in a line: modulators of LAP4-GFP expression in yeast, primary screen, S. cerevisiae, multiplex flow cytometry (AID 1873;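 active = GFP signal, as percent of the solvent control, above the screen mean plus 3 SD, about 149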). The settings on record: 3 h, at 10 µM, stronger effect = higher value.
A short description of test [5]: modulators of AGP1-GFP expression in yeast TOR pathway, primary screen, cell-based, multiplex flow cytometry, S. cerevisiae (AID 1887;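 active = GFP signal above the screen-wide mean plus 3 SD, that is over about 124.5% of the solvent control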;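 also: AGP1-GFP fusion strain of S. cerevisiae within a five-strain barcoded multiplex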). Particulars: 3 h, at 10 µM, stronger effect = higher value.
Test [6] can be described thus: inhibitors of CD8+ T cell-vesicle binding, pilot screen, LFA-1/ICAM-1 modulator project, MLPCN validation set, flow cytometry (AID 2523;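 active = response below a set limit, under 55% cells CD8-positive and vesicle-bound, and CD8 cells' 90th-percentile brightness under 279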;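 as to vesicle binding response: mean PE anti-B7-1 fluorescence of CD8+ cells relative to row control; 100% = QL9-loaded vesicles with DMSO vehicle in the same plate row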). The settings on record: 2C mouse CD8+ T cells, at 7 µM, stronger effect = lower value; double positive events: measured here: CD8+/vesicle+ event percentage.
Test [7] deals with Integrin beta-1 (Homo sapiens) + Integrin alpha-4 (Homo sapiens) (UniProt P13612+P05556). Briefly: inhibition of HUTS-21 binding to VLA-4, pilot screen, VLA-4 allosteric modulator project, U937 cells, HUTS-21 mAb, flow cytometry, validation set (AID 2674;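 active = inhibition above 50%, about 3 SD of the validation set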;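 also: antibody binding induced by the VLA-4 ligand LDV present at three times its Kd; 0% = LDV ligand with antibody and no compound and 100% = antibody without LDV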). Particulars: HUTS-21 LIBS mAb binding, at 6.7 µM, stronger effect = higher value, binding induced by LDV ligand.
Test [8] is described as follows: superoxide lowering in aged yeast cells, pilot screen, validation compound set (AID 2706;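 active = superoxide response below 65% of plate, a cut near 3 SD across the whole screen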;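 also: yeast exposed to compound for one week at 30 degrees C before staining; 100% = mean of all compound wells on the same plate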). The settings on record: S. cerevisiae aging, superoxide DHE fluorescence; at 10 µM; stronger effect = lower value.
Test [9] addresses Beta-adrenergic receptor kinase 1 (Homo sapiens) (UniProt P25098). Briefly: GRK2 binders displacing RNA aptamer, biochemical, validation, human GRK2, bead flow cytometry (AID 488806;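 active = aptamer binding inhibition above 30%, about 3 SD of noise from non-fluorescent compounds; inactive = inhibition at or below 30%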). The settings on record: bead-bound GRK2, FAM-aptamer displacement, at 10 µM, stronger effect = higher value.
Test [10] has as its target Beta-2 adrenergic receptor (Homo sapiens) (UniProt P07550). The test is described as follows: beta2AR agonists driving receptor internalization, pilot screen, cell-based, FAP fluorogen, flow cytometry, validation set (AID 504459;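 active = percent response above 42, roughly 3 SD of non-fluorescent test compounds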;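 also: agonist-driven loss of surface beta2AR via internalization measured by FAP dye flow cytometry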). The settings on record: Am2.2-beta2AR cells, FAP surface receptor flow cytometry; at 10 µM; stronger effect = higher value.
The target in test [11] is AP-2 complex subunit beta (Homo sapiens) (UniProt P63010). The test is described as follows: inhibitors of arrestin peptide binding to AP2, pilot screen, biochemical, validation set, GST-AP2 beads, flow cytometry (AID 504541;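 active = inhibition above 54%, about 3 SD of non-fluorescent compounds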;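 also: AP2 carries R879A mutation and is captured from E. coli lysate; bead-bound FITC arrestin peptide fluorescence measuring arrestin peptide binding to AP2; 0% = DMSO wells and 100% = excess unlabeled arrestin peptide control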). Particulars: FITC arrestin peptide, at 10 µM, stronger effect = higher value, AP2 beta2 appendage fragment, R879A mutant.
The nature of test [12]: yeast V-ATPase proton transport modulators, S. cerevisiae, pHLuorin, HTS validation (AID 504600; in the data active = response above about 15%;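 also: plate controls were DMSO for no effect and reference compound for full effect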). The settings on record: S. cerevisiae pHLuorin cytosolic pH, at 10 µM, stronger effect = higher value.
For test [13], the system named is anti-desmoglein-3 scFv antibody binding to human DSG3. The test is described as follows: inhibitors of anti-DSG3 scFv binding to DSG3, pilot screen, biochemical, validation compound set, bead-based, flow cytometry (AID 588368;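 active = binding below the plate cutoff, the plate median minus 3 SD, with a reading above zero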;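 also: signal is the median channel fluorescence of bead-bound GFP antibody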). Particulars: Protein G beads, DSG3-Fc, scFv-GFP binding, at 10 µM, stronger effect = lower value.
Test [14] can be described thus: inhibitors of fungal efflux pumps CDR1, CDR2, MDR1, pilot screen, validation compound set, multiplex, phenotypic (AID 588506;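 active = efflux inhibition above 0.42, the validation set average plus 4 SD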;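 also: Nile Red retained in cells so higher fluorescence means more efflux inhibition; 0 = negative control wells and 1 = enniatin B 25 µM full block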). Particulars: S. cerevisiae pump-expressing triplex, Nile Red efflux flow cytometry; at 10 µM; stronger effect = higher value; the pumps come from Candida albicans.
In test [15] the target is ATP-binding cassette sub-family B member 6 (Homo sapiens) (UniProt Q9NP58). Briefly: ABCB6 transporter inhibitors, pilot screen, K562-ABCB6 cells, flow cytometry, validation set (AID 588550;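 active = inhibition above the screen-wide mean plus 3 SD, about 51%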;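 also: 0% = DMSO wells and 100% = benzethonium chloride 70 µM positive control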). Particulars: K562-ABCB6 porphyrin accumulation, 1 h, at 10 µM, stronger effect = higher value.
Test [16] in a line: promoters of myeloid differentiation in arrested cells, primary screen, cell-based, GFP/MAC1 double positive, flow cytometry, validation set (AID 588685;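 active = differentiation response of at least 50%, scaled between solvent and reference control, from cells with both markers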;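 also: compound exposure lasts four days before antibody staining and flow analysis; 0% = DMSO wells and 100% = 5 µM fulvestrant positive control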). The settings on record: ER-HoxA9 marrow cells, stronger effect = higher value, normalized: vehicle 0, fulvestrant 100.

The structures appear in SMILES notation. Records with an inconclusive call do not appear. Calls of active or inactive are those of the source. Rule as the data show it, unless noted: active = percent of DMSO control GFP below about 86%; inactive = the rest, inconclusive results apart.

The inhibition is the relative decrease from the control value, in per cent.

Chain of Integrin beta-1 (Homo sapiens) + Integrin alpha-4 (Homo sapiens) (P05556 whole entry, looked up): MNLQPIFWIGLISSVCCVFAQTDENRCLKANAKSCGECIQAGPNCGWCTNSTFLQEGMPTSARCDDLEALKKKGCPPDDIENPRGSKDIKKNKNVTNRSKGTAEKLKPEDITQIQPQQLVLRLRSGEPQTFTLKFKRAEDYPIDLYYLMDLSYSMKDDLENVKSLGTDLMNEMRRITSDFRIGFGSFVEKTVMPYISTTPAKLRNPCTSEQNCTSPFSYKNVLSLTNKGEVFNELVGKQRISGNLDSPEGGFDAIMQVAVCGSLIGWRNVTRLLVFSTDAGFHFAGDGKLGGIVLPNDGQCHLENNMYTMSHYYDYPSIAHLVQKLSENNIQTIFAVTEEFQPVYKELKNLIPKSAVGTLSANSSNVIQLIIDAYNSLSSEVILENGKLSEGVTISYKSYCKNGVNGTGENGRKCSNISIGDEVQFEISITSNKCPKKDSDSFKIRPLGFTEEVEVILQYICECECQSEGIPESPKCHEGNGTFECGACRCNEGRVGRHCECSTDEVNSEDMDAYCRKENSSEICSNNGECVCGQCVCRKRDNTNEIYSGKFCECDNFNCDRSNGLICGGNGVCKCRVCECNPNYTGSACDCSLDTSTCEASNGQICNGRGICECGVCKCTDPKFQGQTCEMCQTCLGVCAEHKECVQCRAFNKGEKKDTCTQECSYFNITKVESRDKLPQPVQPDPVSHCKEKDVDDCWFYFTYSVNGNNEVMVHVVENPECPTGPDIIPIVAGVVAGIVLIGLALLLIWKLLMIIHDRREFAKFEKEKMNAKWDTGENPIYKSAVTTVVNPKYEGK
Chain of Integrin beta-1 (Homo sapiens) + Integrin alpha-4 (Homo sapiens) (P13612 whole entry, looked up): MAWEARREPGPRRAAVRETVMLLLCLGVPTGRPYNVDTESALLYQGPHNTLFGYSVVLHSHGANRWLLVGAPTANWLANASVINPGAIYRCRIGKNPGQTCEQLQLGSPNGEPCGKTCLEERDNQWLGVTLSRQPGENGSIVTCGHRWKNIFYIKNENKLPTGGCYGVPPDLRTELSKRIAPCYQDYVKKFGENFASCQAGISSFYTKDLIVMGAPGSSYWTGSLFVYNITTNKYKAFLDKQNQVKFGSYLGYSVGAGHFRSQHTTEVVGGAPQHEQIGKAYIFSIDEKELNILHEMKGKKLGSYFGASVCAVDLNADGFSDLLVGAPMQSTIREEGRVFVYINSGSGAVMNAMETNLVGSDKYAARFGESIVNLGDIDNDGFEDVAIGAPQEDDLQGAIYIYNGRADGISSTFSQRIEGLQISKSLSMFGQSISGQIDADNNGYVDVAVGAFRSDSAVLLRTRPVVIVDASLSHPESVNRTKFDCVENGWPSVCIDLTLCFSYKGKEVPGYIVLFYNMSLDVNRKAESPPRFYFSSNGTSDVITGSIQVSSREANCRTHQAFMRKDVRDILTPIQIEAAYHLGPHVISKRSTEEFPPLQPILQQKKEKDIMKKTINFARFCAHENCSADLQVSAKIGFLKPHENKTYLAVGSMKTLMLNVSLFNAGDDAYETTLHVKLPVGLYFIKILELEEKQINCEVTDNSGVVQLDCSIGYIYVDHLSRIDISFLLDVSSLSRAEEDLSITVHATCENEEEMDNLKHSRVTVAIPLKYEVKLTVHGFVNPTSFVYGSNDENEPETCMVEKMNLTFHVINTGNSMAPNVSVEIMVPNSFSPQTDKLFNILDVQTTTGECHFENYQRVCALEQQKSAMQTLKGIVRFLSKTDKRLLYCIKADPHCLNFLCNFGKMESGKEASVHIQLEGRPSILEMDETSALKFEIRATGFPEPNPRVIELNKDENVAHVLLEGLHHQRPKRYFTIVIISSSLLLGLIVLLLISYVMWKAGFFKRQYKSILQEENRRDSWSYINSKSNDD
Chain of Beta-adrenergic receptor kinase 1 (Homo sapiens) (P25098 whole entry, looked up): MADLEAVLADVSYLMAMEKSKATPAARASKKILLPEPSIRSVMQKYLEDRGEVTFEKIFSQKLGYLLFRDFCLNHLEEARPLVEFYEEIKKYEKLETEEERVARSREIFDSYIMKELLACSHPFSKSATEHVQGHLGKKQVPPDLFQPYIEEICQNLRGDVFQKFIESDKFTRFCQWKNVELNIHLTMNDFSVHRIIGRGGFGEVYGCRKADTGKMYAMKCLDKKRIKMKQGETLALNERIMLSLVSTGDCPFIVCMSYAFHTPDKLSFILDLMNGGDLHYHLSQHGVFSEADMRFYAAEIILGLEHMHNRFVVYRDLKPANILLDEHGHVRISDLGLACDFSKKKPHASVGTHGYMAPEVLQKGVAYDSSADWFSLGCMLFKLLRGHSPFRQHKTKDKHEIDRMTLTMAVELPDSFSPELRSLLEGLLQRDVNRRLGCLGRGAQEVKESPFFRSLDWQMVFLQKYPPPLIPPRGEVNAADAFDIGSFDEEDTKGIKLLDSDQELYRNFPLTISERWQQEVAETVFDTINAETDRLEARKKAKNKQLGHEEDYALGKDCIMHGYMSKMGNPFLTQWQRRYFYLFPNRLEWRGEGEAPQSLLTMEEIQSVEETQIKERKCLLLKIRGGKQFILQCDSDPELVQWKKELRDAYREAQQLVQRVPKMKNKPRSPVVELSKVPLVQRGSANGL
Chain of ATP-binding cassette sub-family B member 6 (Homo sapiens) (Q9NP58 whole entry, looked up): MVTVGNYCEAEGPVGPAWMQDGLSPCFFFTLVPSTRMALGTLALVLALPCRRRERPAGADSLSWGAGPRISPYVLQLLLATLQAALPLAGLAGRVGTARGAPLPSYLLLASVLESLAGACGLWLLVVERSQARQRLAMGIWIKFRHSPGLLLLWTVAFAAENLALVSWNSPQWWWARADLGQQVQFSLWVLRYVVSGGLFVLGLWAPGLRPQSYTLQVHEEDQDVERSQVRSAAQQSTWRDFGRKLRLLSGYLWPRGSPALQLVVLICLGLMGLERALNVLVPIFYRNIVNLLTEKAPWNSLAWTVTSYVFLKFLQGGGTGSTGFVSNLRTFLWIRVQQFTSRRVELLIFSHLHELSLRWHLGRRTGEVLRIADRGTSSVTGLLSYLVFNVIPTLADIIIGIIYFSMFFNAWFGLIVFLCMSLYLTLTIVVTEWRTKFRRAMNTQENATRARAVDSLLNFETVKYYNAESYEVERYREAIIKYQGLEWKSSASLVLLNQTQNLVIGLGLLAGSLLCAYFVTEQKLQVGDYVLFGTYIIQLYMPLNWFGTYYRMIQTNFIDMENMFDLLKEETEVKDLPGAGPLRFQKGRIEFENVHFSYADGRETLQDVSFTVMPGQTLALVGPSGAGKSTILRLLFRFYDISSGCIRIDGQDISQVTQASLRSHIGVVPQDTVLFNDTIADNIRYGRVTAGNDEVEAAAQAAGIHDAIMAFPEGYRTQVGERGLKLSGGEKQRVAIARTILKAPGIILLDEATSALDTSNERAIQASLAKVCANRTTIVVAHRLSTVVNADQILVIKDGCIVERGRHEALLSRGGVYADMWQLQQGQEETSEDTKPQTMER
Chain of AP-2 complex subunit beta (Homo sapiens) (P63010 whole entry, looked up, the tested form may be a part, one chain of several): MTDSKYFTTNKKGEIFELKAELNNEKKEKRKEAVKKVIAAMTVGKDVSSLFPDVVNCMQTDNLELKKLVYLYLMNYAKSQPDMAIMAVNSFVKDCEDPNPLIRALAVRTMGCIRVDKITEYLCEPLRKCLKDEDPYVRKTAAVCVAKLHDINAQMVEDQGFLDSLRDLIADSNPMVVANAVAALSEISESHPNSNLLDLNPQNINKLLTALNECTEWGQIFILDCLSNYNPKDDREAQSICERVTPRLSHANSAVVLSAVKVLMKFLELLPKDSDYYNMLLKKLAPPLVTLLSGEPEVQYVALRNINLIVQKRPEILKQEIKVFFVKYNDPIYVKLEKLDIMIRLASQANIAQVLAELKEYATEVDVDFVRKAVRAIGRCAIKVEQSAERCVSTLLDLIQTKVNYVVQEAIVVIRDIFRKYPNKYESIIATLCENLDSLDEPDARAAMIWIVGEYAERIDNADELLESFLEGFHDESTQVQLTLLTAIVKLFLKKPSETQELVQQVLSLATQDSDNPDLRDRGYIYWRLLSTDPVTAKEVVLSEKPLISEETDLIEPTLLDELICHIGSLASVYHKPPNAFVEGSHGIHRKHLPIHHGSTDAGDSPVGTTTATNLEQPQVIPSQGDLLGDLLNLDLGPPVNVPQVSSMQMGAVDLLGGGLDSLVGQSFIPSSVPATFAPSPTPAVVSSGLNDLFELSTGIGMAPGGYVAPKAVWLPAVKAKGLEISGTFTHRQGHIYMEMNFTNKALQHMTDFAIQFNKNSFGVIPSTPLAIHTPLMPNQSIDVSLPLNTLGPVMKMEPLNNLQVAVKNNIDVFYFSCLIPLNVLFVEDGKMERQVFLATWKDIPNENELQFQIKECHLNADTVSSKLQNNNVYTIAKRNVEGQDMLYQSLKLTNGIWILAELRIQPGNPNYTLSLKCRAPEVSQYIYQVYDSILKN
Chain of Beta-2 adrenergic receptor (Homo sapiens) (P07550 whole entry, looked up): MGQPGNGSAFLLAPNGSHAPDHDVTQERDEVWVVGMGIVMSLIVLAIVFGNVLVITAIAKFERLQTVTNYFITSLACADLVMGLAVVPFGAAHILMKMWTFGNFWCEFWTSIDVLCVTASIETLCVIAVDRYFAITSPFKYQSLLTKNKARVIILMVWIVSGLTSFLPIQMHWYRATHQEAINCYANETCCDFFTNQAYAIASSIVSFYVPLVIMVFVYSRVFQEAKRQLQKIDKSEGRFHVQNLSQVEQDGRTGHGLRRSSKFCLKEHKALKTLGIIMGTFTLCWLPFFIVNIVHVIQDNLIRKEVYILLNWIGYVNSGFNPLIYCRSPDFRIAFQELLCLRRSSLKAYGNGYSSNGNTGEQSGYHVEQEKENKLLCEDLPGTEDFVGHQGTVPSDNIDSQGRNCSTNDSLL

Take `C=CCNc1nc2c(c(=O)n(C)c(=O)n2C)n1CC(=C)C`: in test [1], the percent of DMSO control GFP was 101% (inactive). Besides, the GFP response vs DMSO in test [2] is 101% (inactive); in [4], 91.6% (inactive). In test [3], the percent response of DMSO control was 101% (inactive). Moreover, the GFP response, % of DMSO in [5] was 103% (inactive). This molecule came in with a double positive events in test [6] of 63.3%. Also, the vesicle binding response in test [6] was 176% (inactive). Moreover, the figures for the inhibition in [7], in test [11] and in [15] were -16.1% (inactive), 8.24% (inactive) and 3% (inactive), respectively. Moreover, in [8], the superoxide response (% of plate) is 103% (inactive). In test [9], the aptamer binding inhibition is 3% (inactive). The response in [10] is -5.19% (inactive); in test [12], -4.28% (inactive). For the same molecule, the binding (% of control) in test [13] was 104% (inactive). Besides, in test [14], the efflux inhibition (fraction of control) was -0.38 (inactive). Also, the differentiation response in test [16] was -1.88% (inactive).

For the molecule `CC(C)Oc1cccc(C(=O)N2CCCC2)c1`, the percent of DMSO control GFP in test [1] was 102% (inactive). For the same molecule, the GFP response vs DMSO in test [2] was 106% (inactive); in [4], 99.9% (inactive). Also, the percent response of DMSO control in test [3] is 94.2% (inactive). The GFP response, % of DMSO in test [5] was 100% (inactive). In test [6], this molecule registered a double positive events of 64.7%. In addition, in test [6], the vesicle binding response was 221% (inactive). In addition, the values for the inhibition in test [7], in [11] and in test [15] were -4.6% (inactive), -4.57% (inactive) and -4% (inactive), respectively. Moreover, in [8], the superoxide response (% of plate) was 101% (inactive). Further, the aptamer binding inhibition in [9] was 0% (inactive). Moreover, the results for the response in test [10] and in test [12] were -9.83% (inactive) and 1.82% (inactive), respectively. For the same molecule, the binding (% of control) in [13] is 93.2% (inactive). Also, in [14], the efflux inhibition (fraction of control) is 0.14 (inactive). For the same molecule, the differentiation response in [16] is 9.04% (inactive).

For `COc1ccc(CCN2C(=O)CSC2c2ccc(OC)c(OC)c2)cc1OC` (stereo not given), in test [1], the percent of DMSO control GFP was 102% (inactive). Besides, the GFP response vs DMSO in [2] was 118% (inactive); in [4] it was 104% (inactive). Moreover, in test [3], the percent response of DMSO control was 87.2% (inactive). Also, in test [5], the GFP response, % of DMSO is 95.7% (inactive). Also, in test [6], the double positive events stood at 63.2%. Besides, the vesicle binding response in [6] is 184% (inactive). The inhibition is 9.13% (inactive) in test [7], 8.66% (inactive) in test [11] and 1% (inactive) in test [15]. Besides, the superoxide response (% of plate) in [8] was 104% (inactive). Further, in [9], the aptamer binding inhibition was 2% (inactive). Moreover, the response in [10] is -12.9% (inactive); in test [12], -1.47% (inactive). In test [13], the binding (% of control) is 100% (inactive). Also, in test [14], the efflux inhibition (fraction of control) is 0.05 (inactive). Also, in test [16], the differentiation response was 21.6% (inactive).

On to `C=C1C2(C(=O)Nc3ccc(SC(F)F)cc3)CCC(C2)C1(C)C` (stereo not given), for which, in test [1], the percent of DMSO control GFP was 103% (inactive). For the same molecule, the figures for the GFP response vs DMSO in test [2] and in [4] were 99.3% (inactive) and 96% (inactive), respectively. Besides, in test [3], the percent response of DMSO control is 105% (inactive). For the same molecule, in [5], the GFP response, % of DMSO is 100% (inactive). Further, the double positive events in [6] turned out to be 66.3%. In addition, the vesicle binding response in test [6] was 1190% (inactive). Moreover, the inhibition in test [7] is 1.62% (inactive); in test [11] it was -6.22% (inactive); in [15], 7% (inactive). Besides, the superoxide response (% of plate) in test [8] was 82.1% (inactive). Also, the aptamer binding inhibition in test [9] is 1% (inactive). The response in [10] is -6.87% (inactive); in test [12] it was 1.62% (inactive). The binding (% of control) in test [13] was 101% (inactive). Moreover, in test [14], the efflux inhibition (fraction of control) is -0.29 (inactive). Besides, the differentiation response in test [16] was 2.2% (inactive).

In the case of `CCOC(=O)N1CCN(Cc2nc(Cc3cccc(F)c3)no2)CC1`, the percent of DMSO control GFP in test [1] was 102% (inactive). Further, the GFP response vs DMSO was 105% (inactive) in test [2] and 99.9% (inactive) in test [4]. Besides, in test [3], the percent response of DMSO control is 100% (inactive). In addition, the GFP response, % of DMSO in test [5] is 101% (inactive). Moreover, the double positive events in test [6] is 64.5%. In addition, in test [6], the vesicle binding response was 171% (inactive). The figures for the inhibition in [7], in test [11] and in test [15] were -3.57% (inactive), -8.69% (inactive) and 13% (inactive), respectively. For the same molecule, the superoxide response (% of plate) in test [8] is 103% (inactive). For the same molecule, the aptamer binding inhibition in test [9] was 5% (inactive). The response in test [10] is 0.58% (inactive); in test [12] it was 2.06% (inactive). Besides, in test [13], the binding (% of control) is 94.8% (inactive). The efflux inhibition (fraction of control) in test [14] is 0.02 (inactive). Further, the differentiation response in test [16] is 4.15% (inactive).

Values taken from PubChem BioAssay.
